# Rows were chosen to be rich in hits. Some 2.9% of all compounds tested hit in one or more screens of this group.
# ADAM17 inh: ADAM17 inhibitors, primary screen, biochemical, QFRET; AID 720648, 2013; 370,000 compounds, 0.83% hits; recombinant ADAM17, EDANS/DABCYL FRET peptide cleavage; Disintegrin and metalloproteinase domain-containing protein 17 (Homo sapiens), P78536; inhibition, % at 6.95 µM;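 active = inhibition above the mean of compounds lying between control limits plus 3 SD, set per campaign, cut at about 8.5% in these data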;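 note: 0% = DMSO-only wells as the low control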
# Target sequence (P78536 215-824 limits assumed): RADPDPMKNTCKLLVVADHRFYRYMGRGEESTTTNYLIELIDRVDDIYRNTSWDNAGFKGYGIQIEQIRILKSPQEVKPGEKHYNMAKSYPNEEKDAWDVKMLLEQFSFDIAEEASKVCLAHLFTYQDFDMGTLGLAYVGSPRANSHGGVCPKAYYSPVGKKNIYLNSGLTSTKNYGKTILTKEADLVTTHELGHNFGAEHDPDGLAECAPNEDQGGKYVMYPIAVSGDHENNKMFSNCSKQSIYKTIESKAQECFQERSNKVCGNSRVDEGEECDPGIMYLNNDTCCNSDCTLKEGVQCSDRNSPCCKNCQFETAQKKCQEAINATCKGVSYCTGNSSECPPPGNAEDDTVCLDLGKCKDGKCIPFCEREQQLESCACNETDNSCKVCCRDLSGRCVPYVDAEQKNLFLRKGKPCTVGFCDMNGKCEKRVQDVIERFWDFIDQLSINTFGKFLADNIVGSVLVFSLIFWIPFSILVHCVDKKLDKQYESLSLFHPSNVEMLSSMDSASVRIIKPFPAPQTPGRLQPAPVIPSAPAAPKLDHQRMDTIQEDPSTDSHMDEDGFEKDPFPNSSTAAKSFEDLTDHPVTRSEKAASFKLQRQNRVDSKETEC
# PLCg1 inh: PLC-gamma1 enzyme inhibitors, primary screen, biochemical, fluorescence, purified enzyme | 1-phosphatidylinositol 4,5-bisphosphate phosphodiesterase gamma-1 (Homo sapiens), P19174 | fluorogenic substrate | inhibition, % at 12.2 µM | 370,000 compounds, 0.84% hits | AID 720700, 2013; in the data active = inhibition above about 9.5%
# proKLK7 act: proKLK7 zymogen activators, primary screen, biochemical, fluorescence intensity; Kallikrein-7 (Homo sapiens), P49862; purified proKLK7, EDANS-DABCYL substrate fluorescence; 100% is mature enzyme control, 0% vehicle; activation, % at 7 µM; 370,000 compounds, 0.9% hits; AID 652039, 2013;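 active = activation above the mean of all tested compounds plus 3 SD, computed per campaign excluding outliers beyond control limits, cut at about 13% in these data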
# ADAM10 inh: human ADAM10 inhibitors, primary screen, biochemical, QFRET, HTS | 370,000 compounds, 0.62% hits | AID 720582, 2013 | recombinant ADAM10, EDANS/DABCYL FRET peptide cleavage, 3 h | Disintegrin and metalloproteinase domain-containing protein 10 (Homo sapiens), O14672 | inhibition, % at 7 µM;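 active = inhibition above a per-campaign cutoff equal to the mean of compounds falling between control-based bounds plus 3 SD, cut at about 20% in these data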;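 note: 0% = DMSO wells while the 100% control is not disclosed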
# PLC-beta3 inh: human PLC-beta3 inhibitors, primary screen, biochemical, fluorescence | 1-phosphatidylinositol 4,5-bisphosphate phosphodiesterase beta-3 (Homo sapiens), Q01970 | Purified PLC-beta3, fluorogenic substrate | inhibition, % at 12.2 µM | 370,000 compounds, 0.18% hits | AID 720704, 2013; in the data active = inhibition above about 11%;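 note: 0% = median of compound wells on plate and 100% = full blocker control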
# ADAM10 confirm: human ADAM10 inhibitors, confirmation, biochemical, QFRET, triplicate; ADAM10 QFRET peptide cleavage, EDANS fluorescence; inhibition, % at 6.95 µM; 2,100 compounds, 1% hits; shares compounds with ADAM10 inh;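 active = inhibition above about 20% chosen separately for each screening run, limit read from the data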;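 note: 0% = DMSO wells and 100% = marimastat wells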
# ADAM17 counter: ADAM17 inhibitors, counter-screen for ADAM10 exosite inhibitor project, biochemical, QFRET, high throughput. shares compounds with ADAM10 inh. ADAM17 QFRET peptide cleavage, EDANS fluorescence. inhibition, % at 6.95 µM. 2,100 compounds, 0.5% hits. AID 743214, 2013;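 active = mean triplicate inhibition above the solvent-only control wells' mean plus 3 SD, cut at about 12% in these data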;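 note: 0% = DMSO wells and 100% = marimastat wells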
# * marks the source's active call; other numbers are inactive results; i = inactive; . = no result shown; ! = repeats disagree.
SMILES,ADAM17 inh,PLCg1 inh,proKLK7 act,ADAM10 inh,PLC-beta3 inh,ADAM10 confirm,ADAM17 counter
COc1ccc(-c2nn(-c3ccccc3)cc2CNC(=O)c2cccc([N+](=O)[O-])c2)cc1,8,6,0,21*,5,4,1
Cn1cc([N+](=O)[O-])c(C(=O)N/N=C/c2ccc([N+](=O)[O-])cc2)n1,5,2,1,6,3,.,.
CCCN(CCC)C(=S)NC(=O)c1ccc(-c2ccccc2)cc1,5,0,0,24*,5,3,1
O=[N+]([O-])c1cccnc1N1CCCCC1,-4,-4,0,-6,-1,.,.
Cc1ccc(-c2csc(NC(=O)CSc3nc(C)cs3)n2)cc1,4,-2,0,6,-3,.,.
Cc1ccc(NC(=S)Nc2ccc(F)cc2)c(C)c1,0,6,0,21*,0,0,0
CN(C)c1cccc(-c2cnc(N3CCC(C(N)=O)CC3)s2)c1,-15,-44,.,-36,-60,.,.
Cc1cccc(N2CCN(S(=O)(=O)c3ccc(S(=O)(=O)N4CCCC4)cc3)CC2)c1C,0,2,1,2,2,.,.
CCOc1cc(C(=O)NCC(C)(C)CNC(=O)c2cc(OCC)c(OCC)c(OCC)c2)cc(OCC)c1OCC,8,0,0,21*,3,-1,0
COc1ccc(N(C)S(=O)(=O)c2cccc(C(=O)Nc3ccc(OC)nc3)c2)cc1,2,-1,1,7,-1,.,.
CC1(C)CC(=O)C=C(Nc2ccccc2NC(=O)c2cc(F)cc(F)c2)C1,5,2,0,4,-2,.,.
Cc1ccc(-c2csc(NC(=O)COc3ccc(N(C)S(=O)(=O)c4ccc(C)cc4)cc3)n2)cc1,-1,-1,0,0,-2,.,.
CC(C)(C)NC(=O)C1c2ccccc2OCC(=O)N1Cc1ccc2c(c1)OCO2 (stereo not drawn),-5,1,-1,-10,-1,.,.
CCOc1ccc(OCC(=O)N2CCOCC2)cc1,-7,-3,0,3,0,.,.
COC(=O)C1=C(C)N(Cc2cccc(C(F)(F)F)c2)C(=NCc2cc(OC)c(OC)c(OC)c2)NC1c1ccc(Cl)cc1 (stereo not drawn),0,-1,0,-2,-2,.,.
CCCCNC(=S)N/N=C/c1cc(C)ccc1C,6,0,0,20*,1,1,1
CC1=C(C(=O)N(C)C)CC(CC(=O)NC2CCCC2)C(=O)N1Cc1ccc(F)cc1 (stereo not drawn),-2,1,1,0,1,.,.
COc1ccc(-c2nn(-c3ccccc3)cc2C(=O)Nc2cccc(S(=O)(=O)NC3=NCCC3)c2)cc1,2,6,0,24*,-4,7,1
CC(C)c1ccc(C(=O)NCCCNC(=O)c2cnccn2)cc1,-1,1,-1,51*,4,0,0
CC(=O)Oc1ccc(C(=O)Nc2ccc3c(c2)C(=O)N(CCC(=O)O)C3=O)cc1,-212,-345,-261,i,-483,.,.
COC(=O)[C@H](C(C)C)N1Cc2nnn(Cc3ccc(C)cc3)c2-c2cc(F)ccc2S1(=O)=O,3,0,-1,8,1,.,.
COc1ccccc1CNc1nc(Nc2ccccc2-n2cccn2)c2sccc2n1,-10,-28,-3,-37,-47,.,.
Cc1cccc(S(=O)(=O)Nc2ccc3c(c2)OCCO3)c1,3,0,0,1,-5,.,.
O=C(Nc1cc(Cl)ccc1O)c1cc2n(n1)C(C(F)(F)F)CC(c1ccc3c(c1)OCO3)N2 (stereo not drawn),8,-18,0,29*,-21,6,2
C[C@@H](c1ccccc1)N1C[C@H](COCc2ccccc2)Oc2cc(N3CC[C@H](O)C3)ccc2S1(=O)=O,7,2,0,21*,3,7,2
SMILES,ADAM17 inh,PLCg1 inh,proKLK7 act,ADAM10 inh,PLC-beta3 inh,ADAM10 confirm,ADAM17 counter
CN(C)c1ccc(NS(=O)(=O)c2ccc(-c3csnn3)cc2)cc1,1,3,1,25*,-2,-2,0
O=C(COC(=O)c1ccc2c(c1)OCO2)NCc1ccc2c(c1)OCO2,-1,5,0,-4,-2,.,.
CCOc1ccc(CCNC(=O)Cc2ccccc2)cc1OCC,-4,1,.,-4,0,.,.
O=C(Nc1cccc(-c2cn3cccnc3n2)c1)c1cccs1,i,i,8,i,i,.,.
Cc1ccc(S(=O)(=O)N2CCCc3nc(-c4ccc(Br)cc4)ccc32)cc1,-1,0,0,-16,-3,.,.
CCc1noc(C)c1C(=O)OC(C)C(=O)Nc1ccc(Cl)cn1 (stereo not drawn),0,0,1,4,-2,.,.
C/C(=N\NC(=S)NCc1ccccc1)c1cccc(Br)c1,4,1,0,21*,-5,8,4
Cc1ccc(OCCNC(=O)c2cccc(S(=O)(=O)NCc3ccccc3)c2)cc1,3,5,1,21*,5,2,0
CC(C)Oc1ccc(NC(=O)c2ccncc2)cc1,-1,-1,0,78*,1,-2,0
Cc1ccc(NC(=S)NNC(=O)c2ccc(N3CCOCC3)c([N+](=O)[O-])c2)cc1Cl,7,0,0,21*,-2,4,0
Cn1c(N/N=C/c2cccs2)nc2c1c(=O)n(Cc1ccccc1)c(=O)n2C,5,-7,-1,26*,0,9,5
COc1ccccc1NC(=O)Cc1csc(NC(=S)Nc2ccc(C)cc2)n1,4,5,-1,33*,-3,6,2
CCCN1CCS(=O)(=O)N(Cc2cn(Cc3ccc(C)cc3)nn2)C(C(=O)OC)C1 (stereo not drawn),2,0,0,4,1,.,.
COC(=O)C1=CN(c2ccc(OC)cc2)C(N)=C(C#N)C1c1ccccc1F (stereo not drawn),-4,-27,-2,-5,-40,.,.
Cc1ccc(OCCOc2c(Cl)cc(Cl)cc2Cl)c([N+](=O)[O-])n1,3,0,.,6,1,.,.
